# Tests used:
# Test in all cases: cross-link between two proteins; cross-linking mass spectrometry
# [1] = target: DNA-directed RNA polymerase II subunit RPB7 (UniProt P34087)
# [2] = target: DNA-directed RNA polymerase II subunit RPB3 (UniProt P16370)
# [3] = target: DNA-directed RNA polymerases I, II, and III subunit RPABC2 (UniProt P20435)
# [4] = target: DNA-directed RNA polymerase II subunit RPB11 (UniProt P38902)
# [5] = target: DNA-directed RNA polymerase II subunit RPB9 (UniProt P27999)
# Chain of DNA-directed RNA polymerase II subunit RPB9 (P27999 whole entry): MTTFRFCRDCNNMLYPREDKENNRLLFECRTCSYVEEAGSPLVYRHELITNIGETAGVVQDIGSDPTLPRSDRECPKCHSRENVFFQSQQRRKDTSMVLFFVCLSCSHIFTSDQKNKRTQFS
# [6] = target: DNA-directed RNA polymerases I, II, and III subunit RPABC1 (UniProt P20434)
# Chain of DNA-directed RNA polymerases I, II, and III subunit RPABC1 (P20434 whole entry): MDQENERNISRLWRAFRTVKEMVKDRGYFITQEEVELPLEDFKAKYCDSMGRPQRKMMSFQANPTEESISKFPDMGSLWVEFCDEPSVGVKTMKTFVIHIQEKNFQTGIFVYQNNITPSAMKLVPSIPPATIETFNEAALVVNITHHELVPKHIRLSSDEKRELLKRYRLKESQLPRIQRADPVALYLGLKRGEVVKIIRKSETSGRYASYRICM
# [7] = target: DNA-directed RNA polymerases I, II, and III subunit RPABC3 (UniProt P20436)
# Chain of DNA-directed RNA polymerases I, II, and III subunit RPABC3 (P20436 whole entry): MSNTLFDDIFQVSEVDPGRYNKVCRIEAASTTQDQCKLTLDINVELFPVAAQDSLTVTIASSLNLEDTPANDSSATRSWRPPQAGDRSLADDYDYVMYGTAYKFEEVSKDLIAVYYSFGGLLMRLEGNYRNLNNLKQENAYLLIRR
# Chain of DNA-directed RNA polymerase II subunit RPB1, P04050 (P04050 whole entry): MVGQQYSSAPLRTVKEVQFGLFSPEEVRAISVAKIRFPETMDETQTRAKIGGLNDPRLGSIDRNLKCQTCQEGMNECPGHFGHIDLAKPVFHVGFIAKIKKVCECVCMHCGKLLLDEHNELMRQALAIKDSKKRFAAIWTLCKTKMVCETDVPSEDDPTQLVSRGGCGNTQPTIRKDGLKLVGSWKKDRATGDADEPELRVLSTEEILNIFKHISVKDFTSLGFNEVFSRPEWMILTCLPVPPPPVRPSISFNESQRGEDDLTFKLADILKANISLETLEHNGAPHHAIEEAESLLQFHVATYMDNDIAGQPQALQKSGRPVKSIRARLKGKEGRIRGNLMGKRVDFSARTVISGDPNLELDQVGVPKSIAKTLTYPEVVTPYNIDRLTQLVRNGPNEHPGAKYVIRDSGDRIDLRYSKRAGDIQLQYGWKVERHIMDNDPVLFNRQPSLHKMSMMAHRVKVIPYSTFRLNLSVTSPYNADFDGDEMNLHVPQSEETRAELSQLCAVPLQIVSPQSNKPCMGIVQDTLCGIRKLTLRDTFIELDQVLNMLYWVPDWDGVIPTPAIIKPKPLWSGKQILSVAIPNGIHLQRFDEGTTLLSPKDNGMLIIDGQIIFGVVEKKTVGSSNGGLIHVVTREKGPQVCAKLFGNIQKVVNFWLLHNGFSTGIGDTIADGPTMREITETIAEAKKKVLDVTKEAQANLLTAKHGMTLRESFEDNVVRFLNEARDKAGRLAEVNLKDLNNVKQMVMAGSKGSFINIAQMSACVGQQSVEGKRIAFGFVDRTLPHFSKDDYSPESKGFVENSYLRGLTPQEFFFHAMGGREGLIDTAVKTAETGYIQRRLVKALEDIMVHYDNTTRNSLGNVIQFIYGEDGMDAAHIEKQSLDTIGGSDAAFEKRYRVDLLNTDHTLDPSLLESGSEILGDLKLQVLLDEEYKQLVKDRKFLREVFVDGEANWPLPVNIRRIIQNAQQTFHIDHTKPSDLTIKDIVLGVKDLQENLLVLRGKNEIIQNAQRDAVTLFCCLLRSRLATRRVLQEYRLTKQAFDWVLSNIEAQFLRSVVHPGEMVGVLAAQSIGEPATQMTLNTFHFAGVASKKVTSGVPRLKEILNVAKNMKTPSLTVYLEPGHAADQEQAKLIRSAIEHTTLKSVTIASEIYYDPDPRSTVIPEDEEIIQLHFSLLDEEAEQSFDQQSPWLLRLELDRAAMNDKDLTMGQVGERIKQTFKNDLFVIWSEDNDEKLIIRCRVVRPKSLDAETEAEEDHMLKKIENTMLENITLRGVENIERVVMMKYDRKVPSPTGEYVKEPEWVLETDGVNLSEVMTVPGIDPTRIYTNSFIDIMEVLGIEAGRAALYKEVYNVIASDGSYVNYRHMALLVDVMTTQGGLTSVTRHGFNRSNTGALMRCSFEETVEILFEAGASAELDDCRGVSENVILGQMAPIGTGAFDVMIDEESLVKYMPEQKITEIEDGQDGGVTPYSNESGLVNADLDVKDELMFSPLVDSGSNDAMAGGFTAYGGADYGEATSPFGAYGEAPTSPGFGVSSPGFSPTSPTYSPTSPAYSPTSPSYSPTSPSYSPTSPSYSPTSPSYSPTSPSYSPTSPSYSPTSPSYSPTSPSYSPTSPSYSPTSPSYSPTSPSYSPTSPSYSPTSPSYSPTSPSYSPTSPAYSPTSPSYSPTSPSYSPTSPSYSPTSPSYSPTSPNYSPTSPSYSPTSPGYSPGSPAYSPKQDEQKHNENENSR
# Chain of DNA-directed RNA polymerases I, II, and III subunit RPABC2 (P20435 whole entry): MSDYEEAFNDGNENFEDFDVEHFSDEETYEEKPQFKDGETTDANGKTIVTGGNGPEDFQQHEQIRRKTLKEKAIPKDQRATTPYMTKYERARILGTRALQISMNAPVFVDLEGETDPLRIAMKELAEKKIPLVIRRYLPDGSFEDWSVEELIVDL
# Chain of DNA-directed RNA polymerase II subunit RPB7 (P34087 whole entry): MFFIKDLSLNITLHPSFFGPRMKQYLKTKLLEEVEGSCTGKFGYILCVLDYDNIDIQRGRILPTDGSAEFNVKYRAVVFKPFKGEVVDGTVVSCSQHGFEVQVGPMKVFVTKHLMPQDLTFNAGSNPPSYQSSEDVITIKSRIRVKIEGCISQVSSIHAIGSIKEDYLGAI
# Chain of DNA-directed RNA polymerase II subunit RPB2, P08518 (P08518 whole entry): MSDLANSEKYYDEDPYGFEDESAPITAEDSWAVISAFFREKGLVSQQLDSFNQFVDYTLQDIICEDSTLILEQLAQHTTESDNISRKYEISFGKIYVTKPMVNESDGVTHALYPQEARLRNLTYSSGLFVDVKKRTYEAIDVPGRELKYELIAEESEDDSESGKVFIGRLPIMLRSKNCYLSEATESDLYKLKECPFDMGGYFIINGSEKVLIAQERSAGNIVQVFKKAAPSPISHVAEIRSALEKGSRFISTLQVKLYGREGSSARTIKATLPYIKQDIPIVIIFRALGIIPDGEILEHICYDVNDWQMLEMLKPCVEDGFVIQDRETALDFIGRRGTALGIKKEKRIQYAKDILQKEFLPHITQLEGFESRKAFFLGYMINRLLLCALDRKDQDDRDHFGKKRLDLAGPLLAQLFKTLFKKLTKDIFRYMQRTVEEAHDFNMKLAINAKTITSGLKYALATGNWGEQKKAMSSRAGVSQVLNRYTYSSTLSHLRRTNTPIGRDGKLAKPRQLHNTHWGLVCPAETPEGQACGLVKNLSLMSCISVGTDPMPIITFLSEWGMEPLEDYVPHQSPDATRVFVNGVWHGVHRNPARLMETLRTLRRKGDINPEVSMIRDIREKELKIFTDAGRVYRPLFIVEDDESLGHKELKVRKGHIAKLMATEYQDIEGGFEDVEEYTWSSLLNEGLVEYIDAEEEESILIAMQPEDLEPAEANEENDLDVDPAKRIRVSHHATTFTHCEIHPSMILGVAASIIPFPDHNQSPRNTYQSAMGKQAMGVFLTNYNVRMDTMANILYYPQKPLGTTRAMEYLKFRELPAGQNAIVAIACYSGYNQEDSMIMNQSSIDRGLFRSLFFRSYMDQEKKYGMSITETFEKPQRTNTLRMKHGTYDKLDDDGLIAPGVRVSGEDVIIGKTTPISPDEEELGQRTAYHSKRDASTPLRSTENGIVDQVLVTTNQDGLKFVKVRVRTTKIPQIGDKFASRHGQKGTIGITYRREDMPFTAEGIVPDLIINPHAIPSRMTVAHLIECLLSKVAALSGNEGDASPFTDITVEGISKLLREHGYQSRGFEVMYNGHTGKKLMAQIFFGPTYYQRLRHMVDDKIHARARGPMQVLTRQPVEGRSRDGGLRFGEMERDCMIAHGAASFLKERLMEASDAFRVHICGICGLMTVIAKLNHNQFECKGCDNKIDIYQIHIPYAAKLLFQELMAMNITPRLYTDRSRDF
# Chain of DNA-directed RNA polymerase II subunit RPB3 (P16370 whole entry): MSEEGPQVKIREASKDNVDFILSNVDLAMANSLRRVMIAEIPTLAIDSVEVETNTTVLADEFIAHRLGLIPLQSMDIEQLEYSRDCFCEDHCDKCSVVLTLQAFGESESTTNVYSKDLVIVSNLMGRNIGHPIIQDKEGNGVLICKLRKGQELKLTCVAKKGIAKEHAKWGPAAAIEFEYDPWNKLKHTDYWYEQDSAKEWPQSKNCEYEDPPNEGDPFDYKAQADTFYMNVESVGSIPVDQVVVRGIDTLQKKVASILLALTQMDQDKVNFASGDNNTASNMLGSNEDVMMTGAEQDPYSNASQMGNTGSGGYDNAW
# Chain of DNA-directed RNA polymerase II subunit RPB11 (P38902 whole entry): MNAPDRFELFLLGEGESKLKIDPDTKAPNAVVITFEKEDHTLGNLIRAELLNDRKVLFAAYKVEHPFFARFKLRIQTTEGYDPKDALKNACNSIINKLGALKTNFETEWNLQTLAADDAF
substance,measurement,setting,value
"DNA-directed RNA polymerase II subunit RPB4, P20433",listed as a hit,[1],yes
"DNA-directed RNA polymerase II subunit RPB2, P08518",listed as a hit,[2],yes
"DNA-directed RNA polymerases I, II, and III subunit RPABC1, P20434",listed as a hit,[3],yes
"DNA-directed RNA polymerase II subunit RPB1, P04050",listed as a hit,[4],yes
same,listed as a hit,[5],yes
same,listed as a hit,[6],yes
same,listed as a hit,[3],yes
same,listed as a hit,[7],yes

# Reference: publication PMC4631838
